27 compounds from PubChem BioAssay (EPA / NIEHS) can be followed below.

Records with an inconclusive call do not appear. The source made the active and inactive calls. Rule for the calls: active = hit-call score of the fitted dose curve at least 0.9, where 1 is the maximum; inconclusive = response in the unintended direction; inactive = score below 0.9.

Chain of Estrogen receptor beta (Homo sapiens) (Q92731 whole entry, looked up, the tested form may be a part): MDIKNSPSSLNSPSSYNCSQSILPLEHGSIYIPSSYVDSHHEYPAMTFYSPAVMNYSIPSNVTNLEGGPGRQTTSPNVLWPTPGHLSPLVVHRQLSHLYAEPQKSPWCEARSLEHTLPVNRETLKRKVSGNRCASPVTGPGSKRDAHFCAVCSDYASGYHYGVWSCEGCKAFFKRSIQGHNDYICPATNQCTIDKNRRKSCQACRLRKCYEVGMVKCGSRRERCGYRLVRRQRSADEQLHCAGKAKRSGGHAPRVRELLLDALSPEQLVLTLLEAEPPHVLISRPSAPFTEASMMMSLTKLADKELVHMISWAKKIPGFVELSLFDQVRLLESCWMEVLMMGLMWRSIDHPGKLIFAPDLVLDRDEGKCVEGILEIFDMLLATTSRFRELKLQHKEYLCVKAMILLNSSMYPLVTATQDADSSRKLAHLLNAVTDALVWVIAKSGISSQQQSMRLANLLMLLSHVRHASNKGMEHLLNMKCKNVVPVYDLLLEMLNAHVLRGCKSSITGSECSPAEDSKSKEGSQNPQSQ

For this assay, the target named is Estrogen receptor beta (Homo sapiens) (UniProt Q92731). Description: OT_ER_ERbERb_0480: Odyssey Thera (OT) 8-hour HEK293T Protein-Complementation Assay for Estrogen Receptor-beta/-beta Homodimer (AID 2283357).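 Note: active means signal gain over DMSO baseline.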 Summed up:
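ER-beta LBD homodimer PCA stably expressed in HEK293T; 8 h compound exposure, then formaldehyde fixation and Draq5 staining. Gain in nuclear/cytoplasmic fluorescence intensity versus DMSO vehicle, read on laser scanning cytometer.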
Turning to `C=CCc1ccc(OC)c(OC)c1`, the compound was classed as inactive.
With `CC(=O)OCC(COC(C)=O)OC(C)=O`, the compound was called inactive.
The same measure, in the same setting: then `NC=O`, with “inactive”; and `NC1CCCCC1`, with “inactive”; and `CC(=O)OC1CC(C)OC(C)O1` (configuration not stated), with “inactive”.
Consider `CCCCCCC(C=O)=Cc1ccccc1`, for which the call was inactive.
On the same count and under the same terms, the entry for `CN(C)C(=O)NC1(c2ccccc2)CCN(CCC[C@]2(c3ccc(Cl)c(Cl)c3)CCCN(C(=O)c3ccccc3)C2)CC1` is “inactive”; for `CS(=O)(=O)c1ccc([C@@H](C[C@H]2CCC(=O)C2)C(=O)Nc2cnccn2)cc1Cl` it is “inactive”.
The same measure, in the same setting: the entry for `OCC(CO)n1cnc(-c2ccc(F)cc2)c1-c1ccnc(Oc2ccccc2)n1` is “inactive”; for `O=C1O[C@H]([C@H](O)CO)C(O)=C1O` it is “inactive”; for `O=[Si]=O` it is “inactive”.
Take `C=CCCCCCCCCCCCC`: the compound was classed as inactive.
On to `O=C(NS(=O)(=O)/C=C/c1cccs1)c1ccc(F)cc1Br`, for which the compound was classed as inactive.
The same measure, in the same setting: the entry for `C/C=C/C=C/C(=O)O` is “inactive”.
Still for that read-out and setting: the entry for `CC(COCC(C)OC(=O)c1ccccc1)OC(=O)c1ccccc1` (configuration not stated) is “inactive”.
Still for that read-out and setting: the entry for `CCCCC(CC)COC(=O)CCCCCCCC(=O)OCC(CC)CCCC` (configuration not stated) is “inactive”; for `Nc1nc(=S)c2[nH]cnc2[nH]1` it is “inactive”; for `C#CC(O)C(CC)CCCC` (configuration not stated) it is “inactive”.
As to `O=C1CCCCC1`, the result was inactive.
Still for that read-out and setting: then `CCCCC(CC)CO` (configuration not stated), with “inactive”.
Same read-out and setting: the entry for `Cc1cn([C@H]2C=C[C@@H](CO)O2)c(=O)[nH]c1=O` is “inactive”; for `CCCCCCCC(=O)OC` it is “inactive”.
For the compound `C/C=C/c1ccc(OC)cc1`, the compound was called inactive.
Take `Cc1ccc(C(C)(C)C)c(O)c1`: the AC50 (in general, the concentration at which the activity in the assay is half-maximal) was 13.2 µM (active).
Regarding `NCCOCCOCCN`, the result was inactive.
With `CC(N)=O`, the result was inactive.
Same read-out and setting: the entry for `CCCCCCCCCC[N+](C)(C)[O-]` is “inactive”.
